Screen size: about 4,700 compounds; about 760 (16%) were called active.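 The calls were made as follows: active = inhibition above a cutoff derived from the DMSO control wells (cut at about 28% in these data); inactive = the rest.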 The list is a sample of the results.
Molecular target: Microphthalmia-associated transcription factor (Homo sapiens) (UniProt O75030)
Test: blockers of human MITF dimerization – biochemical, AlphaScreen, triplicate, confirmation (AID 1259372)
Conditions: AlphaScreen MITF homodimerization, biotin/His-MITF beads; at 2.6 µM; active compounds read high

Microphthalmia-associated transcription factor (Homo sapiens), sequence (O75030 whole entry, looked up): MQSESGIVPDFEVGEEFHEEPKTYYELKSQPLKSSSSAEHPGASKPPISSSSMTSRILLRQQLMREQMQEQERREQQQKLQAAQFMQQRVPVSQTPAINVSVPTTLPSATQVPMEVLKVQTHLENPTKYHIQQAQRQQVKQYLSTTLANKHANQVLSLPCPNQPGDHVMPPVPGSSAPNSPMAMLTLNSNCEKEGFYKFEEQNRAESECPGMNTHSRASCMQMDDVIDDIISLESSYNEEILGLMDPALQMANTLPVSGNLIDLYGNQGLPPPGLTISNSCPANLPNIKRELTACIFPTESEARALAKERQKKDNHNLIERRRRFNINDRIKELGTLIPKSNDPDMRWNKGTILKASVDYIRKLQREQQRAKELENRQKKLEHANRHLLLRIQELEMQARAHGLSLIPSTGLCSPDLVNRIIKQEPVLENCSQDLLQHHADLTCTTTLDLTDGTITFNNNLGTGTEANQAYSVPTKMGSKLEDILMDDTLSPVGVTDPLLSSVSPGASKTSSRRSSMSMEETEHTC

Compound | inhibition
CCC(CC)N1CCN(Cc2ccc(F)cc2)CC1 | 3.06% (inactive)
CCOC(=O)C1C2NC(=S)N(c3ccc(F)cc3)C1(C)Oc1c(OCC)cccc12 (stereo not given) | 24.2% (inactive)
CN1CCC(N(C)c2ncnc3scc(-c4ccc(Cl)cc4)c23)CC1 | -5.93% (inactive)
Fc1ccccc1CN1CCN(Cc2ccccc2F)CC1 | 4.39% (inactive)
CCOC(=O)C1C2NC(=S)N(CC)C1(C)Oc1ccc(Cl)cc12 (stereo not given) | 33.4% (active)
COc1ccc(CN2CCN(Cc3ccccc3)CC2)cc1C | -1.48% (inactive)
CCC(C)N1CCN(Cc2cccc(OC)c2)CC1 (stereo not given) | 13.4% (inactive)
CSc1ccccc1NC(=O)CN(C)CC(=O)Nc1ccc(C#N)c(Cl)c1 | 4.26% (inactive)
COc1cc(NC(=O)CCc2nc(C3=CCN(C)CC3)no2)cc(OC)c1OC | 66.9% (active)
CCC(C)N1CCN(Cc2ccc(SC)cc2)CC1 (stereo not given) | 3.6% (inactive)

— PubChem BioAssay AID1259372 (The Scripps Research Institute Molecular Screening Center, 2018)
